About 83,000 compounds went through this panel and 20% of them were active in at least one assay; those are over-represented in the sample as a whole.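 Growth was measured after 48 h exposure to one concentration of compound in 96-well plates. Values under 10 count as active.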 Values without a mark were called inactive. The source made the active and inactive calls.

Results on eight molecules are retold here after PubChem BioAssay (NCI).

Test systems include NCI-H23 lung; NCI-H226 lung; NCI-H322M lung; HOP-62 NSCLC; NCI-H460 lung; HOP-92 NSCLC; NCI-H522 lung; A549/ATCC NSCLC; 786-0 renal; DU-145 prostate; K-562 leukemia; MALME-3M melanoma; MDA-MB-231 breast; SF-268 CNS; SF-295 CNS; SF-539 CNS; UACC-257 melanoma; M14 melanoma; RXF 393 renal.
Holding throughout (experiment): NCI-60 one-dose screen, 48 h (100 = growth as untreated, 0 = no growth, -100 = all killed)
Common to all, as to conditions: 10 µM unless noted

With `O=C1Nc2ccccc2SC1C1SC(=S)N(Cc2ccccc2)C1=O` (configuration not stated), the growth was 96.5% with NCI-H23 lung; 107% in the experiment on NCI-H226 lung; 113% in the experiment on NCI-H322M lung; 110% in the experiment on HOP-62 NSCLC; 106% in the experiment on NCI-H460 lung; 53.1% in the experiment with HOP-92 NSCLC. In addition, the growth was 100% in the experiment with NCI-H522 lung; 93% with A549/ATCC NSCLC; 100% in the experiment on 786-0 renal; -34.7% (active) in the experiment with DU-145 prostate; 4.45% (active) with K-562 leukemia; 53.7% with MALME-3M melanoma. The growth in the experiment with MDA-MB-231 breast is 94.8%; with SF-268 CNS it was 37.7%; in the experiment on SF-295 CNS, 63.2%; in the experiment with SF-539 CNS, 90.7%; in the experiment on UACC-257 melanoma, 88.3%; in the experiment on M14 melanoma it was 94.5%.
`CCCCNC(=O)c1cc(NCc2cc(O)ccc2O)ccc1O`: the growth is 93.4% with NCI-H23 lung; 106% with NCI-H226 lung; 91.3% with NCI-H322M lung; 84.4% with HOP-62 NSCLC; 106% in the experiment on NCI-H460 lung; 67.7% with HOP-92 NSCLC. Moreover, the growth was -55.7% (active) with NCI-H522 lung; 77.1% in the experiment on A549/ATCC NSCLC; 80.4% in the experiment on 786-0 renal; 99.7% in the experiment on DU-145 prostate; 108% with MALME-3M melanoma; 84% in the experiment with MDA-MB-231 breast. For the same molecule, the growth in the experiment on RXF 393 renal is 83.7%; in the experiment on SF-268 CNS, 84.1%; in the experiment with SF-295 CNS, 101%; with SF-539 CNS it was 62.2%; in the experiment with UACC-257 melanoma it was 68.9%.
As to `COc1cc(NC(=O)c2cccc(-c3cc(=O)c4c(O)c(OC)c(OC)cc4o3)c2)cc(OC)c1OC`, the growth is 34.9% with NCI-H23 lung; 7.69% (active) in the experiment with NCI-H226 lung; 74.4% with NCI-H322M lung; 11.7% in the experiment with HOP-62 NSCLC; 53.8% with NCI-H460 lung; 56.1% with HOP-92 NSCLC. The growth in the experiment on NCI-H522 lung is 41.2%; with A549/ATCC NSCLC it was 40.5%; with 786-0 renal, 66.3%; in the experiment on DU-145 prostate it was 57.3%; in the experiment with K-562 leukemia, 54.5%; with MALME-3M melanoma, 51%. The growth in the experiment with RXF 393 renal is 75%; in the experiment with SF-268 CNS it was 61.9%; in the experiment on SF-295 CNS it was 61.5%; in the experiment with SF-539 CNS, 51.7%; in the experiment with UACC-257 melanoma, 66.1%.
`Clc1ccc(-c2nnc(-c3ccco3)o2)cc1`: the growth in the experiment on NCI-H23 lung is 91.9%; in the experiment with NCI-H226 lung, 91.7%; with NCI-H322M lung, 93.6%; in the experiment with HOP-62 NSCLC, 80.9%; in the experiment with NCI-H460 lung, 108%; in the experiment on HOP-92 NSCLC it was 72.6%. For the same molecule, the growth in the experiment with NCI-H522 lung is 99.1%; with A549/ATCC NSCLC, 96.8%; in the experiment on 786-0 renal, 86.8%; with DU-145 prostate, 99.5%; with K-562 leukemia, 93.3%; in the experiment with MALME-3M melanoma, 113%. Further, the growth with MDA-MB-231 breast is 99%; with SF-268 CNS it was 101%; in the experiment on SF-295 CNS it was 112%; in the experiment on SF-539 CNS, 106%; in the experiment with UACC-257 melanoma it was 93.5%; in the experiment with M14 melanoma it was 101%.
For the molecule `O=C(CCCCCCCn1cc(-c2cccnc2)nn1)Nc1ccccc1-c1ccccc1`, the growth in the experiment with NCI-H23 lung is 63.6%; with NCI-H226 lung, 55.4%; in the experiment with NCI-H322M lung it was 65.3%; in the experiment on HOP-62 NSCLC it was 61.1%; with NCI-H460 lung, 29.3%; in the experiment with HOP-92 NSCLC, 96.5%. The growth with NCI-H522 lung was 27.5%; in the experiment on A549/ATCC NSCLC, 36.9%; in the experiment with 786-0 renal, 53.4%; in the experiment with DU-145 prostate, 37.2%; in the experiment on K-562 leukemia, 23.7%; in the experiment on MDA-MB-231 breast, 59.6%. The growth in the experiment with RXF 393 renal was 80.4%; in the experiment on SF-268 CNS, 63.8%; in the experiment on SF-295 CNS it was -15.9% (active); with SF-539 CNS, -7.88% (active); in the experiment with UACC-257 melanoma it was 65.6%; in the experiment with M14 melanoma, 17.3%.
On to `O=C(c1ccccc1)c1ccc(Cl)c([N+](=O)[O-])c1`, for which the growth is 100% in the experiment with NCI-H23 lung; 104% in the experiment on NCI-H226 lung; 90.6% in the experiment with NCI-H322M lung; 124% in the experiment on HOP-62 NSCLC; 101% in the experiment with NCI-H460 lung; 99.1% in the experiment with HOP-92 NSCLC. Also, the growth in the experiment on NCI-H522 lung is 77%; in the experiment with A549/ATCC NSCLC, 103%; in the experiment on 786-0 renal, 103%; in the experiment with DU-145 prostate it was 75.4%; with K-562 leukemia it was 7.38% (active); in the experiment on MDA-MB-231 breast, 114%. The growth in the experiment on RXF 393 renal is 104%; in the experiment on SF-268 CNS, 88.6%; in the experiment with SF-295 CNS, 99%; in the experiment on SF-539 CNS, 97.9%; in the experiment with UACC-257 melanoma, 87.6%; in the experiment on M14 melanoma, 94.6%.
Consider `O=C(CC1Sc2ccccc2NC1=O)NNc1ccc(F)cc1` (configuration not stated), for which the growth in the experiment on NCI-H23 lung was 95.3%; in the experiment with NCI-H226 lung it was 84.4%; with NCI-H322M lung it was 86.8%; in the experiment with HOP-62 NSCLC, 57.1%; in the experiment with NCI-H460 lung it was 93.1%; in the experiment with HOP-92 NSCLC, 71.4%. Besides, the growth in the experiment with NCI-H522 lung is 71.1%; with A549/ATCC NSCLC, 92.5%; with 786-0 renal it was 78.1%; in the experiment on DU-145 prostate, 98%; in the experiment on K-562 leukemia it was 13.6%; in the experiment with MALME-3M melanoma, 112%. In addition, the growth in the experiment on MDA-MB-231 breast was 84.9%; in the experiment on SF-268 CNS, 72.1%; in the experiment with SF-295 CNS, 31%; in the experiment on SF-539 CNS it was 94.8%; in the experiment on UACC-257 melanoma, 92.4%; in the experiment with M14 melanoma, 31.3%.
Regarding `Cc1c(C)c2c(c(C)c1NC(=O)/C=C\C(=O)O)CCC(C)(CCCC(C)CCCC(C)CCCC(C)C)O2` (configuration not stated), the growth in the experiment on NCI-H23 lung is 60.8%; in the experiment with NCI-H226 lung, -85.9% (active); with NCI-H322M lung, 102%; in the experiment on HOP-62 NSCLC it was -13.4% (active); in the experiment with NCI-H460 lung, 72.1%; with HOP-92 NSCLC it was 45.5%. Moreover, the growth is 66.7% in the experiment with NCI-H522 lung; 61.1% in the experiment on A549/ATCC NSCLC; 33.5% with 786-0 renal; 80.2% with DU-145 prostate; 71.9% in the experiment with K-562 leukemia; 70.9% with MDA-MB-231 breast. Besides, the growth with RXF 393 renal is -93% (active); in the experiment with SF-268 CNS it was 53.9%; in the experiment on SF-295 CNS it was 66.3%; in the experiment with SF-539 CNS it was 8.15% (active); in the experiment with UACC-257 melanoma it was 20.5%; with M14 melanoma it was 20.7%.
